PubChem BioAssay AID1159580 (chemical genetic matrix, 2015)
“And” between values parts separate entries of the source, which are not always exact repeats. Equal entries are not always repeated. Hit rate of the full screen: of about 5,500 compounds, about 2,000 (36%) were called active. Another 18% or so got no clear call; they are omitted. No stated cut-off is given here; in the data, active means normalized growth mostly below about 0.91 (no sharp cut-off); inconclusive means no clear call, values can overlap the other calls; inactive means mostly above about 0.92. This is one part of the list.

Experiment: chemical genetic growth profiling, strain panel (AID 1159580);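 further: tested at 20 µM; growth read once vehicle control cultures reached saturation at 30 °C; 1 = growth at the plate median or of vehicle wells; lower values mean less growth of the strain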
Conditions: S. cerevisiae deletion strains, growth OD

Measured: normalized growth

C[C@@H]1O[C@@H](OC[C@H]2OC(Oc3c(-c4ccc(O)c(O)c4)oc4cc(O)cc(O)c4c3=O)[C@H](O)[C@@H](O)[C@@H]2O)[C@H](O)[C@H](O)[C@H]1O (stereo not given in full)
active: locus YMR058W, strain fet3, hits give low values 0.881
inactive: locus YAL013W, strain DEP1, hits give low values 0.995 | locus YAL021C, strain ccr4, hits give low values 0.964 | locus YAL026C, strain drs2, hits give low values 0.993 | locus YAL030W, strain snc1, hits give low values 0.998 | locus YBL061C, strain skt5, hits give low values 1.01 | locus YBR009C, strain hhf1, hits give low values 0.994 | locus YBR021W, strain FUR4, hits give low values 1.03 | locus YBR023C, strain chs3, hits give low values 1 | locus YBR171W, strain sec66, hits give low values 1 | locus YBR229C, strain ROT2, hits give low values 1.01 | locus YBR231C, strain swc5, hits give low values 1 | locus YBR279W, strain paf1, hits give low values 0.996 | locus YCL011C, strain gbp2, hits give low values 0.98 | locus YCL016C, strain dcc1, hits give low values 0.982 | locus YCL029C, strain bik1, hits give low values 0.988 | locus YCL061C, strain MRC1, hits give low values 1.01 | locus YCL069W, strain vba3, hits give low values 1.01 | locus YCR088W, strain abp1, hits give low values 1.01 | locus YDL005C, strain med2, hits give low values 1 | locus YDL035C, strain GPR1, hits give low values 0.975 | locus YDL040C, strain nat1, hits give low values 1 | locus YDL074C, strain BRE1, hits give low values 0.949 | locus YDL101C, strain DUN1, hits give low values 1 | locus YDL185W, strain tfp1, hits give low values 0.941 | locus YDL192W, strain arf1, hits give low values 0.989 | locus YDR001C, strain nth1, hits give low values 0.986 | locus YDR069C, strain doa4, hits give low values 1 | locus YDR101C, strain arx1, hits give low values 0.983 | locus YDR137W, strain rgp1, hits give low values 0.974 | locus YDR150W, strain NUM1, hits give low values 0.996 | locus YDR159W, strain sac3, hits give low values 1.07 | locus YDR162C, strain NBP2, hits give low values 1.01 | locus YDR195W, strain ref2 1 | locus YDR297W, strain sur2, hits give low values 1.01 | locus YDR318W, strain mcm21, hits give low values 1 | locus YDR334W, strain swr1, hits give low values 1 | locus YDR335W, strain msn5, hits give low values 0.979 | locus YDR388W, hits give low values 1 | locus YDR392W, strain spt3, hits give low values 0.979 | locus YDR502C, strain sam2, hits give low values 1.01 | locus YEL003W, strain gim4, hits give low values 1.01 | locus YEL037C, strain rad23, hits give low values 1.01 | locus YEL061C, strain CIN8 (second series), hits give low values 1 | locus YEL061C, strain CIN8, hits give low values 1.01 | locus YER015W, strain faa2, hits give low values 0.973 | locus YER016W, strain bim1, hits give low values 1 | locus YER110C, hits give low values 0.985 | locus YER111C, strain swi4, hits give low values 0.994 | locus YER155C, strain BEM2 (second series), hits give low values 1.09 | locus YER155C, strain BEM2, hits give low values 1 | locus YER167W, strain BCK2, hits give low values 1.01 | locus YFR010W, strain ubp6, hits give low values 1 | locus YGL078C, strain dbp3, hits give low values 0.971 | locus YGL086W, strain mad1, hits give low values 0.997 | locus YGL167C, strain pmr1, hits give low values 0.975 | locus YGL173C, strain kem1, hits give low values 1.02 | locus YGL227W, strain vid30, hits give low values 1 | locus YGL240W, strain doc1, hits give low values 1.04 | locus YGL248W, strain PDE1, hits give low values 1.03 | locus YGL253W, strain hxk2, hits give low values 0.991 | locus YGR078C, strain PAC10, hits give low values 1.03 | locus YGR135W, strain pre9, hits give low values 1.03 | locus YGR252W, strain gcn5, hits give low values 1.09 | locus YHR013C, strain ard1, hits give low values 0.979 | locus YHR027C, strain rpn1, hits give low values 0.985 | locus YHR030C, strain SLT2, hits give low values 0.992 and 1.1 | locus YHR079C, strain IRE1 (second series), hits give low values 0.98 | locus YHR079C, strain IRE1, hits give low values 1.07 | locus YHR094C, strain hxt1, hits give low values 0.997 | locus YHR129C, strain ARP1, hits give low values 1.01 | locus YHR142W, strain chs7, hits give low values 0.969 | locus YHR200W, strain rpn10, hits give low values 1 | locus YIL066C, strain RNR3, hits give low values 1 | locus YIL073C, strain SPO22, hits give low values 0.99 | locus YIL125W, strain kgd1, hits give low values 0.994 | locus YIR030C, strain dcg1, hits give low values 0.997 | locus YJL092W, strain hpr5, hits give low values 1 | locus YJL095W, strain BCK1 (second series), hits give low values 1 | locus YJL095W, strain BCK1, hits give low values 1.07 and 1.06 | locus YJL115W, strain asf1, hits give low values 0.968 | locus YJL129C, strain trk1, hits give low values 0.987 | locus YJL134W, strain LCB3, hits give low values 0.997 | locus YJL154C, strain vps35, hits give low values 0.999 | locus YJL164C, strain tpk1, hits give low values 0.974 | locus YJL166W, strain qcr8, hits give low values 1.02 | locus YJL168C, strain set2, hits give low values 0.996 | locus YJL187C, strain SWE1 (second series), hits give low values 1.01 | locus YJL187C, strain SWE1, hits give low values 0.999 | locus YJR043C, strain POL32, hits give low values 1 | locus YJR066W, strain TOR1, hits give low values 1 | locus YJR075W, strain HOC1, hits give low values 1.02 | locus YKL009W, strain mrt4, hits give low values 1.11 | locus YKL068W, hits give low values 0.982 | locus YKL085W, strain MDH1 (second series), hits give low values 0.992 | locus YKL085W, strain MDH1, hits give low values 0.992 | locus YKL160W, strain elf1, hits give low values 0.976 | locus YKR001C, strain vps1, hits give low values 1.01 | locus YKR026C, strain gcn3, hits give low values 1 | locus YKR091W, strain srl3, hits give low values 0.996 | locus YLL001W, strain dnm1, hits give low values 0.942 | locus YLL026W, hits give low values 0.997 | locus YLL041C, strain sdh2, hits give low values 0.995 | locus YLR027C, strain aat2, hits give low values 1.01 | locus YLR039C, strain RIC1, hits give low values 0.979 | locus YLR058C, strain SHM2, hits give low values 1.03 | locus YLR102C, strain apc9, hits give low values 1 | locus YLR113W, strain HOG1, hits give low values 1.03 | locus YLR221C, strain rsa3, hits give low values 1.06 | locus YLR258W, strain gsy2, hits give low values 1.02 | locus YLR262C, strain YPT6 (second series), hits give low values 1.03 | locus YLR262C, strain YPT6, hits give low values 0.99 | locus YLR268W, strain sec22, hits give low values 0.977 | locus YLR320W, strain mms22, hits give low values 1.08 | locus YLR330W, strain CHS5, hits give low values 0.999 | locus YLR342W, strain FKS1 (second series), hits give low values 1 | locus YLR342W, strain FKS1, hits give low values 1.01 | locus YLR357W, strain rsc2, hits give low values 0.955 | locus YLR370C, strain arc18, hits give low values 1.01 | locus YLR371W, strain rom2, hits give low values 0.995 | locus YLR384C, strain iki3, hits give low values 0.993 | locus YLR418C, strain cdc73, hits give low values 1.03 | locus YML016C, strain PPZ1, hits give low values 1.01 | locus YML032C, strain rad52, hits give low values 1.03 | locus YML120C, strain ndi1, hits give low values 0.972 | locus YML124C, strain tub3, hits give low values 0.993 | locus YMR078C, strain ctf18, hits give low values 0.999 | locus YMR125W, strain sto1, hits give low values 0.965 | locus YMR129W, hits give low values 1.01 | locus YMR205C, strain PFK2, hits give low values 1 | locus YMR223W, strain ubp8, hits give low values 1.01 | locus YMR231W, strain pep5, hits give low values 1 | locus YMR307W, strain GAS1, hits give low values 1.03 | locus YNL067W, strain RPL9B, hits give low values 1.01 | locus YNL071W, strain lat1, hits give low values 1.02 | locus YNL183C, strain NPR1, hits give low values 0.999 | locus YNL209W, strain ssb2, hits give low values 0.939 | locus YNL233W, strain BNI4, hits give low values 1.02 | locus YNL248C, strain rpa49, hits give low values 1.01 | locus YNL250W, strain rad50, hits give low values 0.963 | locus YNL271C, strain bni1, hits give low values 0.987 | locus YNL298W, strain CLA4, hits give low values 0.982 | locus YNL307C, strain MCK1, hits give low values 0.987 | locus YNL322C, strain KRE1 (second series), hits give low values 0.997 | locus YNL322C, strain KRE1, hits give low values 1.01 | locus YNR049C, strain mso1, hits give low values 0.998 | locus YNR052C, strain pop2, hits give low values 1.01 | locus YOL006C, strain TOP1, hits give low values 1.03 | locus YOL012C, strain htz1 0.939 | locus YOL147C, strain pex11, hits give low values 1 | locus YOR001W, strain rrp6, hits give low values 1.03 | locus YOR061W, strain CKA2, hits give low values 1.01 | locus YOR069W, strain VPS5, hits give low values 0.994 | locus YOR070C, strain gyp1, hits give low values 0.999 | locus YOR080W, strain dia2, hits give low values 1.01 | locus YOR083W, strain WHI5, hits give low values 0.97 | locus YOR106W, strain vam3, hits give low values 0.877 | locus YOR136W, strain idh2, hits give low values 0.99 | locus YOR144C, strain elg1, hits give low values 1.01 | locus YOR184W, strain ser1, hits give low values 1 | locus YOR231W, strain MKK1, hits give low values 1.05 | locus YOR265W, strain rbl2, hits give low values 1.01 | locus YOR270C, strain vph1, hits give low values 1 | locus YOR290C, strain snf2, hits give low values 0.959 | locus YOR316C, strain cot1, hits give low values 0.999 | locus YPL051W, strain arl3, hits give low values 0.971 | locus YPL078C, strain atp4, hits give low values 0.941 | locus YPL106C, strain sse1, hits give low values 0.999 | locus YPL240C, strain hsp82, hits give low values 1 | locus YPL256C, strain CLN2, hits give low values 1.09 | locus YPR119W, strain clb2, hits give low values 1 | locus YPR141C, strain kar3, hits give low values 0.994 | locus YPR163C, strain tif3, hits give low values 0.998 | locus YPR167C, strain met16, hits give low values 0.991 | strain wtn01, hits give low values 0.975
